Laboratory results reported in PubChem BioAssay (NCI).
The panel holds about 83,000 compounds, 20% with a hit somewhere; the sample as a whole holds those more often.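 Note: values are percent growth. 100 is the growth of untreated cells, values between 100 and 0 indicate rising inhibition; between -100 and 0 indicates cell death.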 Active and inactive are the calls of the source. How the source made its calls: active means growth percent below 10; inactive means the rest.

Legend:
Assay in all cases: NCI-60 one-dose screen, 48 h (100 = growth as untreated, 0 = no growth, -100 = all killed)
HCT-15 colon = conditions: 10 µM unless noted
HT29 colon = conditions: 10 µM unless noted
SNB-75 CNS = conditions: 10 µM unless noted
SNB-19 CNS = conditions: 10 µM unless noted
U251 CNS = conditions: 10 µM unless noted
PC-3 prostate = conditions: 10 µM unless noted
SK-MEL-5 melanoma = conditions: 10 µM unless noted
UACC-62 melanoma = conditions: 10 µM unless noted
LOX IMVI melanoma = conditions: 10 µM
SK-MEL-28 melanoma = conditions: 10 µM unless noted

Measured: growth

CCc1ccccc1C(=O)N(CC)CC
inactive: HCT-15 colon 103% | HT29 colon 106% | SNB-75 CNS 90.6% | SNB-19 CNS 105% | U251 CNS 103% | PC-3 prostate 102% | SK-MEL-5 melanoma 104% | UACC-62 melanoma 99.5% | LOX IMVI melanoma 99.2% | SK-MEL-28 melanoma 102%

Nc1nc(N)nc(N2CCCCC2)n1
inactive: HCT-15 colon 107% | HT29 colon 98.2% | SNB-75 CNS 118% | SNB-19 CNS 115% | U251 CNS 101% | PC-3 prostate 99.5% | SK-MEL-5 melanoma 100% | UACC-62 melanoma 104% | LOX IMVI melanoma 104% | SK-MEL-28 melanoma 114%

Cc1ccc(C)c2c1CCC2=O
inactive: HCT-15 colon 100% | HT29 colon 105% | SNB-75 CNS 86.1% | SNB-19 CNS 93% | U251 CNS 103% | PC-3 prostate 98.6% | SK-MEL-5 melanoma 97.5% | UACC-62 melanoma 99.9% | LOX IMVI melanoma 96.2% | SK-MEL-28 melanoma 104%

NC(CCl)=NCC12CC3CC(CC(C3)C1)C2
inactive: SNB-75 CNS 13.2% | SNB-19 CNS 22.2% | UACC-62 melanoma 32.7% | SK-MEL-28 melanoma 55.3%
active: HCT-15 colon 9.53% | HT29 colon -13.6% | U251 CNS 6.8% | PC-3 prostate 7.42% | SK-MEL-5 melanoma 5.92% | LOX IMVI melanoma -33.6%

Cc1[nH]c(=S)[nH]c(=O)c1C
inactive: HCT-15 colon 99.4% | HT29 colon 104% | SNB-75 CNS 93.4% | SNB-19 CNS 103% | U251 CNS 92.4% | PC-3 prostate 102% | SK-MEL-5 melanoma 100% | UACC-62 melanoma 105% | LOX IMVI melanoma 104% | SK-MEL-28 melanoma 110%

CC(=O)Nc1ncc(S(=O)(=O)c2ccc([N+](=O)[O-])cc2)s1
inactive: HCT-15 colon 105% | HT29 colon 108% | SNB-75 CNS 103% | SNB-19 CNS 114% | U251 CNS 108% | PC-3 prostate 101% | SK-MEL-5 melanoma 113% | UACC-62 melanoma 102% | LOX IMVI melanoma 106% | SK-MEL-28 melanoma 111%

C=C(OC(C)=O)c1ccccc1
inactive: HCT-15 colon 114% | HT29 colon 98.4% | SNB-75 CNS 98% | SNB-19 CNS 106% | U251 CNS 89.8% | PC-3 prostate 79.4% | SK-MEL-5 melanoma 101% | UACC-62 melanoma 97% | LOX IMVI melanoma 94.4% | SK-MEL-28 melanoma 118%

CS(=O)(=O)c1ccc(/C=C\C(=O)O)cc1
inactive: HCT-15 colon 96.1% | HT29 colon 104% | SNB-75 CNS 80.2% | SNB-19 CNS 102% | U251 CNS 104% | PC-3 prostate 98.1% | SK-MEL-5 melanoma 99.5% | UACC-62 melanoma 111% | LOX IMVI melanoma 98% | SK-MEL-28 melanoma 105%

C#CCSc1nnnn1-c1ccccc1
inactive: HCT-15 colon 54.1% | HT29 colon 96% | SNB-75 CNS 73.2% | SNB-19 CNS 97.5% | U251 CNS 36.7% | PC-3 prostate 89.4% | SK-MEL-5 melanoma 91.1% | UACC-62 melanoma 101% | LOX IMVI melanoma 95.1% | SK-MEL-28 melanoma 100%

CCCCCCCCCCC(=O)CCCCCCCCCC
inactive: HCT-15 colon 99.7% | HT29 colon 104% | SNB-75 CNS 95.9% | SNB-19 CNS 109% | U251 CNS 101% | PC-3 prostate 97.8% | SK-MEL-5 melanoma 102% | UACC-62 melanoma 105% | LOX IMVI melanoma 94.6% | SK-MEL-28 melanoma 106%

OC1Cc2ccccc2C1
inactive: HCT-15 colon 93.3% | HT29 colon 100% | SNB-75 CNS 93.6% | SNB-19 CNS 100% | U251 CNS 105% | PC-3 prostate 95.4% | SK-MEL-5 melanoma 101% | UACC-62 melanoma 95.6% | LOX IMVI melanoma 93.3% | SK-MEL-28 melanoma 102%

CCOC(OCC)C(=O)c1ccccc1
inactive: HCT-15 colon 104% | HT29 colon 92.7% | SNB-75 CNS 94.1% | SNB-19 CNS 103% | U251 CNS 95% | PC-3 prostate 85% | SK-MEL-5 melanoma 96.1% | UACC-62 melanoma 111% | LOX IMVI melanoma 95.4% | SK-MEL-28 melanoma 104%

C=CCN1CCCC1=O
inactive: HCT-15 colon 104% | HT29 colon 96.3% | SNB-75 CNS 70.2% | SNB-19 CNS 93.1% | U251 CNS 102% | PC-3 prostate 94.6% | SK-MEL-5 melanoma 101% | UACC-62 melanoma 86.1% | LOX IMVI melanoma 108% | SK-MEL-28 melanoma 108%

CC(C)c1ccc(C(=O)OCCCl)cc1
inactive: HCT-15 colon 94% | HT29 colon 109% | SNB-75 CNS 94% | SNB-19 CNS 91.1% | U251 CNS 101% | PC-3 prostate 106% | SK-MEL-5 melanoma 100% | UACC-62 melanoma 110% | LOX IMVI melanoma 97.1% | SK-MEL-28 melanoma 92%

CSc1cnc2ccccc2n1
inactive: HCT-15 colon 104% | HT29 colon 83.2% | SNB-75 CNS 107% | SNB-19 CNS 99.5% | U251 CNS 94.1% | PC-3 prostate 89.6% | SK-MEL-5 melanoma 105% | UACC-62 melanoma 97.1% | LOX IMVI melanoma 96.4% | SK-MEL-28 melanoma 110%

CCCCN(C=S)CCCC
inactive: HCT-15 colon 98.1% | HT29 colon 102% | SNB-75 CNS 87.4% | SNB-19 CNS 94.3% | U251 CNS 90.3% | PC-3 prostate 91.5% | SK-MEL-5 melanoma 101% | UACC-62 melanoma 96.4% | LOX IMVI melanoma 106% | SK-MEL-28 melanoma 96.2%

CC(=O)c1cccc(O)c1
inactive: HCT-15 colon 101% | HT29 colon 92.1% | SNB-75 CNS 91.4% | SNB-19 CNS 108% | U251 CNS 97.2% | PC-3 prostate 106% | SK-MEL-5 melanoma 100% | UACC-62 melanoma 109% | LOX IMVI melanoma 94.6% | SK-MEL-28 melanoma 109%

C1C[S+]2CC[S+]1CC2
inactive: HCT-15 colon 105% | HT29 colon 98.9% | SNB-75 CNS 117% | SNB-19 CNS 103% | U251 CNS 96.4% | PC-3 prostate 101% | SK-MEL-5 melanoma 98.8% | UACC-62 melanoma 104% | LOX IMVI melanoma 95.8% | SK-MEL-28 melanoma 118%

O=Cc1ccc(O)c(O)c1
inactive: HCT-15 colon 103% | HT29 colon 105% | SNB-75 CNS 87.2% | SNB-19 CNS 86% | U251 CNS 102% | PC-3 prostate 82.9% | SK-MEL-5 melanoma 95.3% | UACC-62 melanoma 98.2% | LOX IMVI melanoma 91.2% | SK-MEL-28 melanoma 92.4%

N#C/C(=C\c1ccc(C#N)cc1)C(=O)c1ccccc1
inactive: HCT-15 colon 95.7% | HT29 colon 104% | SNB-75 CNS 77.8% | SNB-19 CNS 93.4% | U251 CNS 94.3% | PC-3 prostate 87.6% | SK-MEL-5 melanoma 106% | UACC-62 melanoma 92.8% | LOX IMVI melanoma 98.8% | SK-MEL-28 melanoma 121%

O=C(CCl)Oc1ccc([N+](=O)[O-])cc1
inactive: HCT-15 colon 110% | HT29 colon 119% | SNB-75 CNS 91.2% | SNB-19 CNS 115% | U251 CNS 106% | PC-3 prostate 89.9% | SK-MEL-5 melanoma 103% | UACC-62 melanoma 114% | LOX IMVI melanoma 98.1% | SK-MEL-28 melanoma 114%

O=c1cc(Cl)nc2ccccn12
inactive: HCT-15 colon 109% | HT29 colon 111% | SNB-75 CNS 109% | SNB-19 CNS 103% | U251 CNS 107% | PC-3 prostate 96.7% | SK-MEL-5 melanoma 105% | UACC-62 melanoma 117% | SK-MEL-28 melanoma 101%

C[C@H](CCC[C@H](C)OS(=O)(=O)c1ccccc1)OS(=O)(=O)c1ccccc1
inactive: HCT-15 colon 101% | HT29 colon 111% | SNB-75 CNS 88% | SNB-19 CNS 94.5% | U251 CNS 108% | PC-3 prostate 108% | SK-MEL-5 melanoma 114% | UACC-62 melanoma 89.8% | LOX IMVI melanoma 101% | SK-MEL-28 melanoma 118%

COc1ccc(/C=C\C(=O)/C=C/c2ccc(OC)cc2)cc1
inactive: HT29 colon 49.3% | SNB-75 CNS 103% | SNB-19 CNS 89.3% | U251 CNS 63.8% | PC-3 prostate 62.3% | SK-MEL-5 melanoma 91.7% | UACC-62 melanoma 70.4% | SK-MEL-28 melanoma 106%
active: HCT-15 colon -13.7%

COc1ccc(Br)c(C=O)c1
inactive: HCT-15 colon 26.8% | HT29 colon 76.3% | SNB-75 CNS 54.8% | SNB-19 CNS 74.8% | U251 CNS 39.1% | PC-3 prostate 71.7% | SK-MEL-5 melanoma 81.8% | UACC-62 melanoma 63.8% | SK-MEL-28 melanoma 86%

CC1CC2C3CCC4=CC(=O)CCC4(C)C3CCC2(C)C1(O)C(=O)CO (configuration not stated)
inactive: HCT-15 colon 106% | HT29 colon 97.4% | SNB-75 CNS 110% | SNB-19 CNS 110% | U251 CNS 108% | PC-3 prostate 93.9% | SK-MEL-5 melanoma 104% | UACC-62 melanoma 108% | SK-MEL-28 melanoma 109%

NCCCN1CCCC1=O
inactive: HCT-15 colon 116% | HT29 colon 112% | SNB-75 CNS 116% | SNB-19 CNS 95.3% | U251 CNS 108% | PC-3 prostate 96.9% | SK-MEL-5 melanoma 100% | UACC-62 melanoma 96.4% | SK-MEL-28 melanoma 111%

NNC(=O)N/N=C1\C(=O)N(c2nccs2)C(=O)C(=O)C1c1nc2ccccc2s1 (configuration not stated)
inactive: HCT-15 colon 116% | HT29 colon 94.1% | SNB-75 CNS 81.8% | SNB-19 CNS 101% | U251 CNS 80% | PC-3 prostate 82.6% | SK-MEL-5 melanoma 96.5% | UACC-62 melanoma 90.5% | SK-MEL-28 melanoma 112%

C=C(c1ccc(N(C)C)cc1)c1ccc(N(C)C)cc1
inactive: SNB-19 CNS 20.6% | PC-3 prostate 25.7% | SK-MEL-28 melanoma 31.5%
active: HCT-15 colon 6.8% | HT29 colon -31.6% | SNB-75 CNS -14.5% | U251 CNS 3.57% | SK-MEL-5 melanoma -0.97% | UACC-62 melanoma -8.67%

COc1cccc(N=CNc2cccc(OC)c2)c1
inactive: HCT-15 colon 85.2% | HT29 colon 99.6% | SNB-75 CNS 90.8% | SNB-19 CNS 103% | U251 CNS 95.9% | PC-3 prostate 84.2% | SK-MEL-5 melanoma 99% | UACC-62 melanoma 56.4% | SK-MEL-28 melanoma 106%
